Measurements published in PubChem BioAssay AID720690 (Broad Institute, 2013).
Results with a measured potency or affinity are listed apart. Calls of active or inactive are those of the source.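 The calls were made as follows: active = every repeat run showing a signal drop whose fitted half-maximal concentration is at most twice the top tested concentration; inconclusive = repeat runs disagree, or flat partial drop, or poor fit; inactive = the rest.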

Assay: general mammalian cell viability loss – activator set, cherry-pick, cytotoxicity control for miR-122 modulator project, dose response (AID 720690);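 also: 0% = neutral control wells and -100% = MG132 cytotoxic control wells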
Settings: HEK293T viability, CellTiter-Glo luminescence, 48 h; series mostly up to 26 µM; activity change, negative = cytotoxicity: at the top concentration
With CC(C)C(=O)Nc1ccc2c(c1)C(=O)N(C)[C@H]1CC[C@@H](CC(=O)NCc3ccccc3F)O[C@H]1CO2 the “activity change, negative = cytotoxicity” value was -2.13% [at 23.5 µM] (inactive).
In the case of COc1ccc(S(=O)(=O)N(C)C[C@@H]2Oc3cc(-c4cccc(F)c4)ccc3S(=O)(=O)N([C@H](C)CO)C[C@H]2C)cc1, the “activity change, negative = cytotoxicity” value is reported as -32.3% (inactive).
With CN1C(=O)c2cc(NC(=O)Nc3cccc(Cl)c3)ccc2OC[C@H]2O[C@H](CC(=O)NCCc3ccncc3)CC[C@H]21 the “activity change, negative = cytotoxicity” value was -1.57% (inactive).
With C/C=C/c1ccc([C@@H]2[C@@H](CO)N(S(C)(=O)=O)[C@H]2CN(C)C(=O)CC)cc1 the “activity change, negative = cytotoxicity” value was -8.55% (inactive).
For CO[C@H]1CN(C)C(=O)c2ccc(NC(C)=O)cc2OC[C@@H](C)N(C(=O)CC2CC2)C[C@H]1C, the “activity change, negative = cytotoxicity” value was -2.04% (inactive).
With CCN(C[C@@H]1[C@@H](c2ccccc2)[C@@H](CO)N1C(=O)COC)S(C)(=O)=O the “activity change, negative = cytotoxicity” value was -8.83% [at 23.5 µM] (inactive).
With CC(C)NC(=O)N1C[C@@H]2[C@H](c3ccccc31)[C@H](CO)N2Cc1ccccc1 the “activity change, negative = cytotoxicity” value was -2.49% [at 23.5 µM] (inactive).
In the case of CC(C)NC(=O)N1[C@H](CO)[C@@H](c2ccccc2)[C@@H]1CN(C)C(=O)c1cccnc1, the “activity change, negative = cytotoxicity” value is reported as -0.275% (inactive).
For C[C@H](CO)N1C[C@H](C)[C@H](CN(C)S(=O)(=O)c2ccc(F)cc2)Oc2ccc(NS(C)(=O)=O)cc2C1=O, the “activity change, negative = cytotoxicity” value was -2.03% (inactive).
With COc1cccc(C(=O)Nc2ccc3c(c2)C(=O)N(C)[C@@H]2CC[C@@H](CC(=O)NCc4ccc(F)cc4)O[C@@H]2CO3)c1 the “activity change, negative = cytotoxicity” value was -2.6% (inactive).
In the case of COC(=O)C[C@@H]1CC[C@@H]2[C@H](COc3ccc(NC(=O)Nc4cccc(F)c4)cc3C(=O)N2C)O1, the “activity change, negative = cytotoxicity” value is reported as -1.64% (inactive).
For C[C@@H]1CN([C@H](C)CO)S(=O)(=O)c2ccc(-c3ccc(C(=O)N(C)C)cc3)cc2O[C@@H]1CN(C)C(=O)C1CCC1, the “activity change, negative = cytotoxicity” value was 0.607% (inactive).
In the case of CCC(=O)Nc1ccc2c(c1)C(=O)N(C)[C@@H]1CC[C@H](CC(=O)NCCN3CCCCC3)O[C@H]1CO2, the “activity change, negative = cytotoxicity” value is reported as -0.622% (inactive).
With CCNC(=O)C[C@H]1CC[C@@H]2[C@H](COc3ccc(NC(=O)Nc4cccc(OC)c4)cc3C(=O)N2C)O1 the “activity change, negative = cytotoxicity” value was 2.23% (inactive).
In the case of CC(=O)N1[C@H](CN(C(=O)c2ccc(F)cc2)C(C)C)[C@H](c2ccccc2)[C@@H]1CO, the “activity change, negative = cytotoxicity” value is reported as -14.4% [at 23.5 µM] (inactive).
For Cc1cc(C)cc(NC(=O)c2ccc(CSc3nnc(C)s3)cc2)c1, the “activity change, negative = cytotoxicity” value was -16.6% (inactive).
With O=C(COC(=O)Cc1ccc(S(=O)(=O)N2CCOCC2)s1)Nc1ccc2c(c1)OCO2 the “activity change, negative = cytotoxicity” value was -7.67% (inactive).
For CN(C)CCCNC(=O)C[C@@H]1CC[C@H]2[C@@H](COc3ccc(NC(=O)c4cccc(F)c4)cc3C(=O)N2C)O1, the “activity change, negative = cytotoxicity” value was -6.25% (inactive).
For CNC(=O)C[C@@H]1CC[C@H]2[C@@H](COc3ccc(NC(=O)NC(C)C)cc3C(=O)N2C)O1, the “activity change, negative = cytotoxicity” value was -0.66% [at 23.5 µM] (inactive).
In the case of C/C=C/c1ccc([C@H]2[C@@H](CO)N[C@@H]2CN(CC)C(=O)CN2CCOCC2)cc1, the “activity change, negative = cytotoxicity” value is reported as -5.97% (inactive).
With CCN(C[C@H]1[C@H](c2ccccc2)[C@@H](CO)N1S(C)(=O)=O)C(=O)C1CC1 the “activity change, negative = cytotoxicity” value was -5.84% (inactive).
With C[C@H](CO)N1C[C@H](C)[C@@H](CN(C)Cc2ccc(Oc3ccccc3)cc2)Oc2ncc(-c3cncnc3)cc2C1=O the “activity change, negative = cytotoxicity” value was -8.03% (inactive).
In the case of CCCNC(=O)C[C@@H]1CC[C@H]2[C@@H](COc3ccc(NC(=O)c4ccc(C(F)(F)F)cc4)cc3C(=O)N2C)O1, the “activity change, negative = cytotoxicity” value is reported as -11.3% (inactive).
In the case of CO[C@H]1CN(C)C(=O)c2cc(NC(=O)c3ccccc3F)ccc2OC[C@@H](C)N(C)C[C@@H]1C, the “activity change, negative = cytotoxicity” value is reported as -1.08% (inactive).
With COCC(=O)NC[C@H]1[C@@H](c2ccc(C3=CCCC3)cc2)[C@H](CO)N1C(=O)C1CC1 the “activity change, negative = cytotoxicity” value was -9.54% (inactive).
For O=C(NC[C@@H]1[C@H](c2ccccc2)[C@@H](CO)N1Cc1cccnc1)c1ccccn1, the “activity change, negative = cytotoxicity” value was 35.7% (inactive).
In the case of C[C@H](NC(=O)C[C@@H]1CC[C@H]2[C@H](COc3ccc(NS(=O)(=O)c4ccc(Cl)cc4)cc3C(=O)N2C)O1)c1ccccc1, the “activity change, negative = cytotoxicity” value is reported as -12.7% (inactive).
In the case of CNC(=O)C[C@H]1CC[C@@H]2[C@H](COc3ccc(NC(=O)Nc4ccccc4)cc3C(=O)N2C)O1, the “activity change, negative = cytotoxicity” value is reported as 3.51% (inactive).
In the case of CC(C)NC(=O)N1[C@H](CO)[C@@H](c2ccccc2)[C@@H]1CNC(=O)CN(C)C, the “activity change, negative = cytotoxicity” value is reported as -3.2% (inactive).
For COc1ccc(N2CCc3c(C)nc4c(OC)cc(OC)cc4c32)c(OC)c1, the “activity change, negative = cytotoxicity” value was -19.9% (inactive).
In the case of C[C@@H]1CN([C@H](C)CO)S(=O)(=O)c2ccc(C#CC3(O)CCCC3)cc2O[C@@H]1CN(C)C(=O)c1cccnc1, the “activity change, negative = cytotoxicity” value is reported as -4.02% (inactive).
For O=C(c1cccnc1)N1C[C@H]2[C@@H](c3ccccc31)[C@H](CO)N2C(=O)Nc1ccccc1Cl, the “activity change, negative = cytotoxicity” value was -14.2% [at 23.5 µM] (inactive).
With CCC(=O)N1[C@H](CN(C(C)C)S(C)(=O)=O)[C@@H](c2ccccc2)[C@@H]1CO the “activity change, negative = cytotoxicity” value was -1.45% [at 23.5 µM] (inactive).
In the case of Cc1ccc(S(=O)(=O)NCCCNS(C)(=O)=O)cc1, the “activity change, negative = cytotoxicity” value is reported as 7.67% (inactive).
In the case of COCC(=O)N(C[C@H]1[C@H](c2ccccc2)[C@@H](CO)N1C(=O)NC(C)C)C(C)C, the “activity change, negative = cytotoxicity” value is reported as 5.41% (inactive).
For CN(Cc1ccccc1)C(=O)COC(=O)c1ccccc1Nc1ccccc1, the “activity change, negative = cytotoxicity” value was -0.674% (inactive).
For Cc1cc2n(n1)C(c1cn(-c3ccccc3)nc1C)Nc1c(C)cccc1-2 (stereo not given), the “activity change, negative = cytotoxicity” value was -3.5% (inactive).
For CNC(=O)C[C@H]1CC[C@@H]2[C@H](COc3ccc(NC(=O)Nc4ccccc4OC)cc3C(=O)N2C)O1, the “activity change, negative = cytotoxicity” value was -0.263% (inactive).
For CN1C(=O)c2cc(NC(=O)c3ccc(F)cc3)ccc2OC[C@@H]2O[C@@H](CC(=O)O)CC[C@@H]21, the “activity change, negative = cytotoxicity” value was 11% (inactive).
With COc1ccc(NS(=O)(=O)c2ccc(NC(=O)C(C)(C(F)(F)F)C(F)(F)F)cc2)nn1 the “activity change, negative = cytotoxicity” value was 5.66% (inactive).
